This is an account of results in PubChem BioAssay (NCI).

Among the test systems are SK-MEL-2 melanoma; EKVX NSCLC; SN12C renal; UO-31 renal; TK-10 renal; ACHN renal; CAKI-1 renal; CCRF-CEM leukemia; MOLT-4 leukemia; SR leukemia; RPMI-8226 leukemia; OVCAR-8 ovarian; OVCAR-5 ovarian; OVCAR-4 ovarian; SK-OV-3 ovarian; IGROV1 ovarian; OVCAR-3 ovarian; HS 578T breast; NCI/ADR-RES ovarian.
Assay in all cases: NCI-60 one-dose screen, 48 h (100 = growth as untreated, 0 = no growth, -100 = all killed)
What all share (conditions): 10 µM unless noted

Molecules are shown by their SMILES. Compounds without any hit were thinned out: in the full panel of roughly 83,000, 20% have a hit.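 Assay: single dose, 48 h. Readout: percent growth (0 = no net growth; negative = cell death). Active: <10.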 A number with no mark means an inactive call. Calls of active or inactive are those of the source.

With `O=C(/C=C/c1ccc(C(F)(F)F)cc1)Nc1ccc(C=C2c3ccccc3C(=O)c3ccccc32)cc1`, the growth was 25.5% in the test on SK-MEL-2 melanoma; 53.6% in the test with EKVX NSCLC; 89.6% in the test with SN12C renal; 72.6% in the test on UO-31 renal; 70.2% in the test on TK-10 renal; 74.8% in the test with ACHN renal. For the same compound, the growth is 56.2% with CAKI-1 renal; 32.6% with CCRF-CEM leukemia; 47.5% in the test with MOLT-4 leukemia; 18.6% with SR leukemia; 10.4% with RPMI-8226 leukemia; 55.7% with OVCAR-8 ovarian. Also, the growth in the test on OVCAR-5 ovarian is 84.2%; with OVCAR-4 ovarian, 47.5%; in the test with SK-OV-3 ovarian it was 77.9%; in the test with IGROV1 ovarian, 111%; with OVCAR-3 ovarian, 44.1%; in the test on HS 578T breast it was 78.5%. Also, the growth with NCI/ADR-RES ovarian is 60%.

Consider `CC(C)CSc1nc(N)nc2c1ncn2C1OC(CO)C(O)C1O` (configuration not stated), for which the growth in the test on SK-MEL-2 melanoma was 111%; with EKVX NSCLC, 93.2%; in the test on SN12C renal, 94%; with UO-31 renal, 95.2%; with TK-10 renal, 107%; with ACHN renal, 94.6%. The growth in the test on CAKI-1 renal is 82.8%; in the test with CCRF-CEM leukemia, 102%; with MOLT-4 leukemia, 110%; in the test with SR leukemia, 111%; in the test with RPMI-8226 leukemia, 103%; with OVCAR-8 ovarian, 110%. For the same compound, the growth in the test on OVCAR-5 ovarian is 93%; in the test with OVCAR-4 ovarian, 109%; with SK-OV-3 ovarian, 103%; in the test on IGROV1 ovarian, 93.4%; in the test on OVCAR-3 ovarian, 116%; in the test on HS 578T breast, 103%. In addition, the growth with NCI/ADR-RES ovarian is 103%.

For `O=C(COc1ccc(/C=C2\COc3ccccc3C2=O)cc1)Nc1nccs1`, the growth in the test on SK-MEL-2 melanoma is 72.8%; with EKVX NSCLC, 102%; with SN12C renal it was 114%; in the test on UO-31 renal, 73.2%; with TK-10 renal, 88.7%; in the test on ACHN renal it was 94.1%. In addition, the growth was 103% in the test on CAKI-1 renal; 7.16% (active) in the test with CCRF-CEM leukemia; 22.5% with MOLT-4 leukemia; -2.82% (active) in the test on SR leukemia; -0.182% (active) in the test on RPMI-8226 leukemia; 85% in the test with OVCAR-8 ovarian. Besides, the growth with OVCAR-5 ovarian was 93%; with OVCAR-4 ovarian it was 92.9%; with SK-OV-3 ovarian, 127%; in the test on IGROV1 ovarian, 3.63% (active); in the test on OVCAR-3 ovarian it was 95.8%; in the test on HS 578T breast, -38.3% (active). Further, in the test with NCI/ADR-RES ovarian, the growth is 86.1%.

On to `OCC(O)c1nc2ccc3[nH]ncc3c2c2c1CCCC2` (configuration not stated), for which the growth with SK-MEL-2 melanoma was 9.63% (active); with EKVX NSCLC, 5.55% (active); with SN12C renal, 11.8%; with UO-31 renal, 7.51% (active); in the test on TK-10 renal, 4.51% (active); in the test on ACHN renal, 4.18% (active). In addition, the growth with CAKI-1 renal is 7.54% (active); with CCRF-CEM leukemia it was 6.71% (active); with MOLT-4 leukemia, 1.37% (active); with SR leukemia, -4.58% (active); in the test with RPMI-8226 leukemia, 10.2%; in the test with OVCAR-8 ovarian, 10.8%. Moreover, the growth is 10.2% with OVCAR-5 ovarian; 50.4% in the test on OVCAR-4 ovarian; 40.9% in the test on SK-OV-3 ovarian; 10.4% with IGROV1 ovarian; 16.1% in the test with OVCAR-3 ovarian; -10.5% (active) in the test with HS 578T breast. The growth with NCI/ADR-RES ovarian was 9.22% (active).

Regarding `CCOC(=O)c1c(C)oc2ncnc(N3CCN(C(=S)Nc4ccccc4)CC3)c12`, the growth in the test on SK-MEL-2 melanoma is 95.3%; in the test on EKVX NSCLC it was 91.2%; in the test on SN12C renal, 92.7%; in the test on UO-31 renal it was 75.1%; in the test with TK-10 renal, 100%; in the test on ACHN renal it was 92%. Further, the growth is 79.6% with CAKI-1 renal; 92.3% in the test on CCRF-CEM leukemia; 91.3% in the test with MOLT-4 leukemia; 94.5% in the test with SR leukemia; 83.3% in the test with RPMI-8226 leukemia; 94% in the test with OVCAR-8 ovarian. The growth was 90% in the test with OVCAR-5 ovarian; 85.1% in the test with OVCAR-4 ovarian; 96.9% with SK-OV-3 ovarian; 95.4% in the test with IGROV1 ovarian; 103% in the test on OVCAR-3 ovarian; 87% in the test with HS 578T breast. The growth with NCI/ADR-RES ovarian was 90.3%.

Take `COc1cc(-c2nn(C)nc2-c2cc3ccccc3s2)cc(OC)c1OC`: the growth with SK-MEL-2 melanoma is 32.9%; with EKVX NSCLC, 43.6%; in the test on SN12C renal it was 42.3%; in the test on UO-31 renal, 40.4%; in the test on TK-10 renal, 65%; with ACHN renal, 43.2%. The growth in the test with CAKI-1 renal is 43.6%; in the test with CCRF-CEM leukemia it was 17.5%; in the test on MOLT-4 leukemia, 11.7%; in the test on SR leukemia it was 21.6%; in the test with RPMI-8226 leukemia, 20.7%; in the test with OVCAR-8 ovarian, 28%. Further, the growth was 57.2% with OVCAR-5 ovarian; 57.1% in the test with OVCAR-4 ovarian; 21.2% in the test on SK-OV-3 ovarian; 39% in the test on IGROV1 ovarian; 0.446% (active) in the test with OVCAR-3 ovarian; 19.3% with HS 578T breast. Further, the growth in the test on NCI/ADR-RES ovarian was 9.9% (active).

As for `Cn1nc(N)c2cc([C@@H]3Nc4ccc5[nH]ncc5c4[C@H]4C5CCC(C5)[C@@H]34)ccc21` (some centres not stated), the growth in the test with SK-MEL-2 melanoma was 46.6%; with EKVX NSCLC, 47.1%; in the test with SN12C renal it was 50.7%; with UO-31 renal, 40.6%; with TK-10 renal, 80.4%; with ACHN renal it was 39.6%. For the same compound, the growth with CAKI-1 renal was 40.9%; in the test on CCRF-CEM leukemia, 16.7%; in the test with MOLT-4 leukemia, 20.1%; in the test on SR leukemia it was 14.7%; in the test with RPMI-8226 leukemia, 47.8%; in the test with OVCAR-8 ovarian, 38.2%. Also, the growth was 35.1% with OVCAR-5 ovarian; 41.4% in the test with OVCAR-4 ovarian; 41.7% in the test on SK-OV-3 ovarian; 27.3% with IGROV1 ovarian; -16.2% (active) in the test on OVCAR-3 ovarian; 20.6% with HS 578T breast. In addition, the growth in the test with NCI/ADR-RES ovarian is 3.15% (active).

Take `O=C1/C(=C/c2ccccc2)SC(=S)N1CCc1ccc(O)cc1`: the growth in the test on SK-MEL-2 melanoma is 101%; in the test on EKVX NSCLC, 91.9%; with SN12C renal, 91.3%; in the test on UO-31 renal, 65%; with TK-10 renal, 99.9%; in the test on ACHN renal, 93.9%. The growth was 73.3% with CAKI-1 renal; 74.2% with CCRF-CEM leukemia; 88.6% in the test on MOLT-4 leukemia; 93.7% in the test on SR leukemia; 95.5% in the test with RPMI-8226 leukemia; 96.3% in the test on OVCAR-8 ovarian. For the same compound, the growth with OVCAR-5 ovarian is 103%; in the test with OVCAR-4 ovarian it was 76.4%; with SK-OV-3 ovarian it was 85%; in the test on IGROV1 ovarian, 82.3%; in the test with OVCAR-3 ovarian, 97.4%; in the test with HS 578T breast it was 76.9%. For the same compound, the growth with NCI/ADR-RES ovarian is 99.3%.
